E coli growth-1 – E. coli growth inhibition, primary screen, OD600; actives 0.21% (n = 330,000); Escherichia coli growth, 23 h; hits give low values; OD600 absorbance (no concentration beside the values); AID 1053175, 2014;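 active = OD600 absorbance below the run mean of sample wells minus 3.6 SD, in any replicate, cut at about 0.56 in these data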
AddAB inh – growth inhibition of E. coli expressing H. pylori AddAB, primary screen, AddAB inhibitor project, absorbance | inhibition, % at 11.9 µM | actives 0.29% (n = 330,000); in the data active = inhibition above about 12%;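 also: 0% = vehicle wells of infected cells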
E coli growth-2 – E. coli V3065 growth inhibition, primary screen, counter-screen for AddAB inhibitor project, absorbance, OD600 | 18 h | inhibition, % at 11.9 µM | actives 0.27% (n = 330,000) | AID 449728, 2010;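 active = inhibition above the campaign's mean inhibition across all tested compounds plus 3 SD, cut at about 9.9% in these data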;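 also: uninfected addAB+ strain grown without phage in ampicillin broth; 0% = DMSO wells and 100% = ciprofloxacin 0.95 µg/ml wells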
phage Ecoli inh – growth loss of phage-infected E. coli, primary screen, RecBCD inhibitor project, absorbance, with phage, HTS. inhibition, % at 11.9 µM. actives 0.26% (n = 360,000); in the data active = inhibition above about 11%
p-CIP stab down – p/CIP-EGFP fusion destabilizers, primary screen, fluorescence, F442A cells | actives 0.01% (n = 290,000) | decrease of EGFP signal, % at 10 µM | Q05BA5 | 16 h;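 active = EGFP signal decrease of at least 30% at 10 µM or well 3 SD below plate mean, unless failing retest; inactive = the rest, including hits failing retest or dose response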
Tat transport – E. coli Tat export inhibitors, primary screen, MC4100, TorA-mCherry reporter, fluorescence, single point | inhibition, % at 10 µM | actives 0.036% (n = 340,000) | AID 488895, 2010;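 active = mean replicate inhibition at least 50% and at least half of replicates individually reaching 50%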;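 also: exported cargo escapes ClpAP degradation while cytoplasmic cargo is degraded and loses fluorescence; 0% = median of neutral control wells and 100% = median of NaSCN control wells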
RecBCD conf – growth loss of phage-infected RecBCD+ E. coli, confirmation, RecBCD inhibitor project, absorbance, E. coli V66, T4 gene 2 phage. shares compounds with phage Ecoli inh. E. coli V66 + T4 2- phage, growth OD. inhibition, % at 11.9 µM. actives 45% (n = 890). AID 651982, 2013;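 active = mean inhibition over triplicates exceeding the hit threshold derived in the original primary screen, cut at about 11% in these data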
Ecoli viability – E. coli viability inhibition, counter-screen for RecBCD inhibitor project, absorbance, high throughput. shares compounds with phage Ecoli inh. absorbance (OD) growth. inhibition, % at 11.9 µM. actives 29% (n = 890). AID 651983, 2013; in the data active = inhibition above about 20%;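 also: E. coli strain V66 grown with compound alone and no phage infection; 0% = bacteria with DMSO vehicle only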
AddAB counter – growth loss of phage-infected AddAB-carrying E. coli, confirmation, counter-screen for RecBCD inhibitor project, absorbance, E. coli V3065, T4 phage; E. coli expressing H. pylori AddAB + T4 phage, OD growth; gene 2 mutant T4, recBCD-deleted host; inhibition, % at 11.9 µM; AID 651984, 2013; shares compounds with phage Ecoli inh; actives 45% (n = 890);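 active = mean inhibition above the solvent-only control wells' mean plus 3 SD, cut at about 22% in these data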;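 also: higher means less bacterial growth from phage killing when AddAB is blocked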
* = called active by the depositor; / = no result shown. Sampled rows, rich in hits. Any-hit rate of the full collection: about 0.51%.

SMILES	E coli growth-1	AddAB inh	E coli growth-2	phage Ecoli inh	p-CIP stab down	Tat transport	RecBCD conf	Ecoli viability	AddAB counter
c1ccc(CSc2ccc(-c3ccccn3)nn2)cc1	0.68	6	8	11*	-3	-5	5	7	12
C=CCc1cccc(/C=N/NC(=O)CCCNc2ccc(C)cc2)c1O	/	0	2	12*	-6	8	1	3	5
CC1CCCC(C)N1c1nnc(NC(=O)c2cc(-c3ccc(Br)cc3)on2)s1 (stereo unspecified)	/	4	0	95*	-16	4	-4	-5	6
O=C(O)CC(Cn1[nH]nnc1=S)c1ccccc1 (stereo unspecified)	0.69	0	1	1	-9	8	/	/	/
CCCN(CC(=O)Nc1ccc(F)c(F)c1F)C(=O)c1ccc(=O)n(Cc2ccccc2)n1	0.68	3	2	0	/	-8	/	/	/
CC1(C)S[C@@H]2[C@H](NC(=O)[C@H](N)c3ccccc3)C(=O)N2[C@H]1C(=O)OC1OC(=O)c2ccccc21 (stereo partly specified)	/	-1	1	21*	/	-13	30*	53*	15
CCOc1cc(N2CCOCC2)c(OCC)cc1NC(=O)COC(=O)CCOc1cc(C)ccc1C	0.73	-3	-2	0	/	6	/	/	/
O=C(NNC(=O)c1ccc2c(c1)OCO2)NC12CC3CC(CC(C3)C1)C2	0.69	9	6	13*	-7	4	3	2	3
CN1CCSc2ccc(C(=O)Nc3ccc(Cl)cc3)cc21	/	2	0	100*	8	5	0	0	-3
Cc1ccc(-c2cnc(C(O)c3cc(C)cc(C)c3)[nH]2)cc1 (stereo unspecified)	/	/	/	17*	/	/	11*	14	14
CCC1OC(=O)C(C)C(OC2C[C@@](C)(OC)C(O)C(C)O2)C(C)C(O[C@@H]2OC(C)CC(N(C)C)C2O)[C@](C)(O)CC(C)C(=NOCOCCOC)C(C)C(O)[C@]1(C)O (stereo partly specified)	/	9	10.0*	12*	/	7	5	5	4
COc1ccc(C=NNC(=O)Cc2csc(Nc3cccc(C(F)(F)F)c3)n2)cc1C	0.713	/	/	/	/	/	/	/	/
COc1cccc(-c2cnc(C(O)c3cccc(OC)c3)[nH]2)c1 (stereo unspecified)	/	/	/	11*	/	/	3	6	-10
CCn1c(=O)c(C(=O)NCCc2ccc(OC)c(OC)c2)c(O)c2ccccc21	0.66	4	9.9*	11*	1	3	5	6	11
CN1CCN(C(=O)/C(=C/c2ccc(F)cc2)c2ccsc2)CC1	0.7	-1	2	2	10	6	/	/	/
N#CCCN(C(=O)CSc1nc2ccccc2c(=O)[nH]1)c1ccc(F)cc1	0.67	0	-2	12*	/	0	1	1	0
CO/N=C\CC(=O)Nc1ccc(Cl)cc1Cl	/	-3	1	5	-6	2	/	/	/
COc1ccc(C(=O)CSc2nnc3ccc(-c4ccccn4)nn23)cc1	0.74	1	1	25*	5	-12	-3	-3	-4
CCOC(=O)c1c(C)[nH]c(C(=O)N/N=C\c2ccccc2O)c1C	/	6	-3	17*	4	7	5	7	9
CCOc1c(Br)cc(CNc2ccc(N3CCOCC3)cc2)cc1OC	0.69	-1	1	98*	-11	4	0	0	-2
C=CCn1cc(C(=O)N2CCN(C)CC2)c(=O)c2cc(S(=O)(=O)N3CCCC3)ccc21	0.76	3	-1	22*	-6	-2	-2	-2	-2
Cc1cccc(CN2CCCC(C(=O)Nc3ccccc3Oc3cccnc3)C2)c1 (stereo unspecified)	0.76	5	3	2	1	3	/	/	/
O=c1cc(-c2ccccc2)oc2cc(O)c(O)c(O)c12	0.69	12	11*	12*	/	10	6	9	7
O=C(c1cc2sccc2n1Cc1ccccc1)N1CCN(c2nc3ccccc3s2)CC1	0.77	1	0	1	-18	0	/	/	/
Oc1ccc(Cc2ccccc2)c2cccnc12	0.64	/	/	15*	/	/	6	11	17
SMILES	E coli growth-1	AddAB inh	E coli growth-2	phage Ecoli inh	p-CIP stab down	Tat transport	RecBCD conf	Ecoli viability	AddAB counter
Cc1cc(C)cc(C(O)c2ncc(-c3ccc4ccccc4c3)[nH]2)c1 (stereo unspecified)	/	/	/	18*	/	/	12*	15	26*
CN(Cc1ccccc1)C(=O)[C@@H]1CCCN1	/	/	/	3	/	/	/	/	/
Cc1cc(C(O)c2ncc(-c3ccc(Oc4ccccc4)cc3)[nH]2)ccc1F (stereo unspecified)	/	/	/	11*	/	/	1	4	4
OC(c1ccc(F)cc1)c1ncc(-c2ccc(Oc3ccccc3)cc2)[nH]1 (stereo unspecified)	/	/	/	5	/	/	/	/	/
COc1cccc(NC(=O)c2ccc3c(c2)N(C)CCS3)c1	0.63	2	-1	2	-10	-1	/	/	/
Oc1ccc(C=NNC(=S)Nc2cccnc2)cc1	0.667	/	/	/	/	/	/	/	/
CCCCCCCc1c(O)nc(SCCN2CCOCC2)[nH]c1=O	0.63	3	1	3	-11	7	/	/	/
S=C(NN=C(c1ccccc1)c1ccccn1)N(Cc1ccccn1)Cc1ccccn1	/	/	/	15*	/	-8	6	8	9
Cc1ccc(C=NNC(=O)c2ccc(Cn3cc(Br)c([N+](=O)[O-])n3)o2)o1	0.665	/	/	/	/	/	/	/	/
CN(C)C(=O)c1cc(Cl)ccc1Sc1cc(Cl)ccc1Cl	0.67	4	3	1	-4	-2	/	/	/
COc1ccc(NC(=O)CSc2nnc3ccc(-c4ccccn4)nn23)cc1	0.69	1	-2	5	/	-7	/	/	/
O=C(CSCc1c(F)cccc1Cl)NNC(=S)NC1CCCCC1	0.7	2	-2	4	-13	-4	/	/	/
O=C(NC1C2CC3CC(C2)CC1C3)c1ccc2c(c1)OCO2 (stereo unspecified)	0.66	3	-1	-3	-3	5	/	/	/
O=C(Nc1nnc(N2CCCCCC2)s1)c1cc(-c2ccc(Br)cc2)on1	0.76	1	3	1	-14	9	/	/	/
Fc1ccc(NC(=S)Nc2ccccc2OC(F)F)cc1Cl	0.6	5	2	13*	-6	4	5	7	9
Oc1ccc(Cl)cc1Sc1cc(Cl)ccc1O	/	/	/	12*	/	-5	9	14	9

Bioassay records: PubChem, several laboratories
